Out of some 2,400 compounds screened, about 750 (31%) were called active. Some of the results follow. A number with no mark means an inactive call.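 The calls were made as follows: active = median signal gain over dofetilide-blocked control wells reaching their mean plus 3 SD, so readout 1 at least 0; inactive = the rest.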
target: Voltage-gated inwardly rectifying potassium channel KCNH2 (Homo sapiens) (UniProt Q12809); assay: modulators restoring hERG flux under dofetilide – cell-based, thallium flux, duplicate retest, dofetilide IC70, confirmation (AID 1835); details: hERG cell line, FluxOR thallium flux, dofetilide-blocked; at 10 µM; active compounds read high
Sequence (Q12809 whole entry, looked up): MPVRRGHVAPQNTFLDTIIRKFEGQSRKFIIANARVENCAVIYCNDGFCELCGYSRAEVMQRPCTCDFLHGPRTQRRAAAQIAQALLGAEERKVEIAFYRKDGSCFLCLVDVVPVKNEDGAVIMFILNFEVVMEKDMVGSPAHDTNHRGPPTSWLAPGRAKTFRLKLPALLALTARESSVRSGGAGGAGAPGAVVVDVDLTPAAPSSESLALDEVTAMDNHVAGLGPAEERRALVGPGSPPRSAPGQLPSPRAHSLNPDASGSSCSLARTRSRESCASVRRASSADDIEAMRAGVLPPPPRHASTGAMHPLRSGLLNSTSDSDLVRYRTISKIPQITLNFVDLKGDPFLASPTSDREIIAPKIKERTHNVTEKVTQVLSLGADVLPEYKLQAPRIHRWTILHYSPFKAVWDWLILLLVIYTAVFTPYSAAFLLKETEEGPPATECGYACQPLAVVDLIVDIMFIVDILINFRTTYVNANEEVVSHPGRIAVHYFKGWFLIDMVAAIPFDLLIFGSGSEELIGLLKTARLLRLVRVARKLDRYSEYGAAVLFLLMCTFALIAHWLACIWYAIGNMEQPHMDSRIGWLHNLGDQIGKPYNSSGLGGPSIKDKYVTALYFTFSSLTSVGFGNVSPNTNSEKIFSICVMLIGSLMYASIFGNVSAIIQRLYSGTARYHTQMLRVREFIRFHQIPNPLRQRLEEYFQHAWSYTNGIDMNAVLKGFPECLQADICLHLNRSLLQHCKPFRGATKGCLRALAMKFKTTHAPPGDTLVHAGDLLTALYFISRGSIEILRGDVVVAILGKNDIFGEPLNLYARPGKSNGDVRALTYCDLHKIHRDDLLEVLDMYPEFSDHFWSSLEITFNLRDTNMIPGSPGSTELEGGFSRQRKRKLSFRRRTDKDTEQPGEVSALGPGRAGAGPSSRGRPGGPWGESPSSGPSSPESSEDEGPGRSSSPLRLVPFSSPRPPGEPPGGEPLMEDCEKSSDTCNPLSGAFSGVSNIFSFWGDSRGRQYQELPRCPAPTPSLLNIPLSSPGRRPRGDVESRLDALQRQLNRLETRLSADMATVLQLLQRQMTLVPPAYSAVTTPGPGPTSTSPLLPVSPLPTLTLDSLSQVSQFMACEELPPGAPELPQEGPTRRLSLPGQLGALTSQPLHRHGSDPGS

SMILES | activity increase over dofetilide control, less the hit threshold
CCCCSc1nnc(CCC)n1N | -21%
CCC(=O)Nc1ccc(N2CCOCC2)c(S(=O)(=O)Nc2ccc(OC)cc2)c1 | -26%
COC(=O)CC1C(=O)NCCN1C(=S)NC(=O)c1sc2ccccc2c1Cl (stereo unspecified) | -1%
N#Cc1c(N)c(C(=O)c2ccccc2)n2ccccc12 | -2%
O=c1[nH]c(=O)n(CCc2ccc(F)cc2)c(O)c1C=NCc1ccc2c(c1)OCO2 | -26%
O=c1c(O)c(-c2cccs2)oc2ccccc12 | 62% (active)
COC(=O)c1c(NS(=O)(=O)c2ccc3ccccc3c2)sc2c1CCCC2 | 29% (active)
C/C(=N\NC(=O)c1ccc(NS(=O)(=O)c2cccs2)cc1)c1ccc2c(c1)OCO2 | -17%
CN1CCN(C(=S)NC(=O)c2ccc(C(C)(C)C)cc2)CC1 | -15%
CCCCCCn1c(-c2cccs2)n[nH]c1=S | -8%
Cc1ccc(SCc2ccc(C(=O)N3CCCC3)cc2)cc1 | 9% (active)
COc1ccc(NC(=O)c2ccc(NC3=NC4CS(=O)(=O)CC4S3)cc2)cc1 (stereo unspecified) | -17%
Cc1ccc(S(=O)(=O)N2CCOCC2)cc1NC(=O)CSc1nc2ccccc2c(=O)n1Cc1ccccc1 | -5%
CCc1ccc(NC(=O)C(=O)NNC(=O)c2ccc(OC)cc2)cc1 | 87% (active)
CS(=O)(=O)Nc1cccc(-c2cn3ccccc3n2)c1 | -13%
Cc1ccc([N+](=O)[O-])c2c1C(N1CC(C)OC(C)C1)C(C)(C)O2 (stereo unspecified) | -24%
CCOC(=O)c1c(O)c2ccccc2n(C)c1=O | 5% (active)
Cc1ccc(O)c(C(=O)CC(=O)c2ccc(Cl)cc2)c1 | -2%
Cc1ccc(C(=O)NC(=S)Nc2ccccc2C(F)(F)F)cc1 | -6%
Cc1ccc(NC(=O)c2cc(-c3ccc4c(c3)OCO4)on2)cc1 | -6%
COc1ccc(C(=O)N2CCN(Cc3ccc4c(c3)OCO4)CC2)cc1[N+](=O)[O-] | -7%
COC(=O)c1ccc(C(=O)NC(=S)Nc2nc3c(s2)CCCC3)cc1 | 13% (active)
CCOC(=O)c1sc2nc(C)nc(SCC(=O)N(C)C3CCS(=O)(=O)C3)c2c1C (stereo unspecified) | -6%
COc1ccc(-c2nc(-c3ccccn3)ncc2S(C)(=O)=O)cc1 | -15%
Oc1c(N=NC(=S)Nc2ccccc2F)c2ccccc2n1Cc1ccc(Cl)cc1 | -2%
N#Cc1ccc(-c2ccc(OCC(=O)Nc3cccnc3)cc2)cc1 | -10%

SMILES | activity increase over dofetilide control, less the hit threshold
Cc1nnc(NC(=O)C2CCCN(S(=O)(=O)c3ccccc3C(F)(F)F)C2)s1 (stereo unspecified) | 4% (active)
CNC(=O)c1ccc(NC(=O)CN2c3cccc4cccc(c34)S2(=O)=O)cc1 | 61% (active)
Cc1nc2c(C(=O)NCCc3ccccc3)c[nH]n2c(=O)c1Cl | -3%
CNC(=O)COC(=O)c1cccc(S(=O)(=O)N2CCN(c3ccc(F)cc3)CC2)c1 | -20%
O=C(Nc1cccc2[nH]ncc12)c1ccc(F)cc1 | -7%
Cc1ccc2[nH]c(=O)c(C(c3nnnn3C3CCCC3)N3CCCc4ccccc43)cc2c1 (stereo unspecified) | -4%
COCCNC(=O)C1CC(=O)N(c2ccc(OC)cc2)C1c1ccc(OC)cc1 (stereo unspecified) | -24%
O=C(COc1ccc(Cl)cc1)N1CCN(Cc2ccc3c(c2)OCO3)CC1 | -17%
Cc1nc(Oc2ccc(Cl)cc2)c2oc3ccccc3c2n1 | -9%
O=C1NC(=S)SC1=C1CCCCCC1 | 53% (active)
Cc1ccc(-c2csc3nc[nH]c(=S)c23)cc1C | 36% (active)
O=C(C1CC(=O)N(c2ccc3c(c2)OCCO3)C1)N1CCCC(C(F)(F)F)C1 (stereo unspecified) | -15%
Oc1c(N=NC(=S)Nc2ccccc2F)c2ccccc2n1Cc1cccc(Cl)c1 | -1%
COc1cc(NC(=O)c2ccc3c(c2)OCO3)ccc1NC(=O)c1cccs1 | -22%
O=C(NC(=S)N1CCc2ccccc21)c1ccccc1Cl | 53% (active)
Cc1ccc2nc(-c3ccncc3)cc(C(=O)Nc3ccc4c(c3)OCCO4)c2c1 | -15%
O=C(O)COc1ccc(NC(=O)c2ccc3c(c2)C(=O)N(C2CCCCC2)C3=O)cc1 | 4% (active)
CC(Oc1ccc(Cl)cc1Cl)C(=O)Nc1cccnc1 (stereo unspecified) | -23%
CC1CC(OCC(O)C[N+]2(C)CCOCC2)CC(C)(C)C1 (stereo unspecified) | -13%
CCc1ccccc1N(CC(=O)NC(C)c1ccccc1)S(C)(=O)=O (stereo unspecified) | -15%
CC(C)(C)c1ccc(Cn2nc(CC(=O)O)c3ccccc3c2=O)cc1 | -9%
COc1ccc(NC(=S)NC(=O)c2csnn2)cc1 | 23% (active)
CC(=O)CSc1ncnc2sc3c(c12)CCC(C)C3 (stereo unspecified) | 72% (active)
CCOC(=O)c1c(C)oc2cc(Br)c(OC)cc12 | -2%
CCSc1nc(=S)cc(C)[nH]1 | 49% (active)
CN(C(=S)NC(=O)c1ccccc1)C1CCCCC1 | 16% (active)

SMILES | activity increase over dofetilide control, less the hit threshold
COc1ccccc1NC1=C(NC(C)=O)C(=O)c2ccccc2C1=O | -7%
Cc1c(/C=C2\SC(=O)N(CC(=O)Nc3ccc4c(c3)OCO4)C2=O)c2ccccc2n1C | -11%
COc1cc(CCC(=O)NNC(=O)c2ccc(C)cc2)cc(OC)c1OC | -3%
C=C(C)CNC(=S)Nc1nc2c(cc1C(=O)OCC)CCCC2 | -4%
O=C(Cn1cncn1)c1ccccc1Br | -24%
CC1CCN(C(=O)CSc2nnc(CNC(=O)c3ccco3)o2)CC1 | -15%
Cc1cc(Br)c(NC(=O)COC(=O)C2CC2C)c(Br)c1 (stereo unspecified) | -11%
CCOC(=O)N1CCC(N2C(=O)c3ccccc3C2Nc2cccnc2)CC1 (stereo unspecified) | 11% (active)
Cc1cc(C)cc(-n2c(C)cc(/C=N/NC(=O)CN(c3c(C)cccc3C)S(C)(=O)=O)c2C)c1 | -1%
O=C(COc1ccccc1)NC(=S)Nc1ccc2c(c1)Cc1ccccc1-2 | -9%
CC1(C)Cc2c(sc3[nH]c(=S)n(Cc4ccccc4)c(=O)c23)CO1 | -10%
CCOC(=O)c1c(NC(=O)/C=C/c2ccco2)sc(C)c1C | -14%
Cc1ccc(C(=O)CC(=O)c2cc(Cl)ccc2O)cc1 | 8% (active)
CCN(CC)C(=S)NC(=O)c1ccc(Cl)cc1Cl | 11% (active)
O=C(CCCc1c[nH]c2ccccc12)Nc1ccc(S(=O)(=O)Nc2ncccn2)cc1 | -19%
CN(C(=O)c1cnccn1)c1nnc(-c2cnccn2)s1 | -15%
C/C(=N\NC(=O)c1ccoc1C)c1cccc2ccccc12 | -13%
CCCN(Cc1ccccc1)C(=S)NC(=O)c1ccccc1[N+](=O)[O-] | 52% (active)
Cc1nn(C)c(C(=O)NC(=S)Nc2ccc([N+](=O)[O-])cc2)c1Cl | 18% (active)
CCOC(=O)c1cccc(C(=O)Nc2nc3ccc(OC)cc3s2)n1 | -14%
CSc1nsc(SCC(=O)Nc2ccccc2C(=O)O)n1 | 2% (active)
C/C(Cl)=C\Cn1c(O)c(N=NC(N)=S)c2cc(Br)ccc21 | 49% (active)
Cc1ccc(NC(=O)c2cc(NC(=O)/C=C\C(=O)O)ccc2N2CCCCC2)cc1 | -11%
COCCn1nnnc1C(c1ccc(C(F)(F)F)cc1)N1CCOCC1 (stereo unspecified) | -20%
CCOC(=O)c1c(NC(=O)CN2CCN(C(=O)c3ccco3)CC2)sc2c1CCCC2 | 7% (active)
CC1CCCN(C(=O)COC(=O)c2cc(-c3cccs3)nn2-c2ccccc2)C1 (stereo unspecified) | -29%

SMILES | activity increase over dofetilide control, less the hit threshold
O=C1CN(S(=O)(=O)c2ccccc2)CC(=O)N1CCc1ccccc1 | -6%
CCCNC(=O)N1CCN(S(=O)(=O)c2ccc(C)cc2)CC1 | -16%
Cn1c(/N=C/c2c(O)ccc3ccccc23)nc2ccccc21 | -32%
COc1ccc(OC)c(NC(=O)C(=O)NNC(=O)C23CC4CC(CC(C4)C2)C3)c1 | 83% (active)
COc1cc(/C=N/NC(=O)NC2CCCCC2)ccc1O | -20%
CCSc1nc2c(c(=O)[nH]1)C(c1ccc(C)cc1)C1=C(CCCC1=O)N2 (stereo unspecified) | -7%
CCOC(=O)c1sc2ncnc(NCC(c3cccs3)N(C)C)c2c1C (stereo unspecified) | 40% (active)
COc1ccc(C(=O)NC2CC3CCCC(C2)N3Cc2ccccc2)cc1 (stereo unspecified) | -11%
CNc1nc(N)nc(OC(C(F)(F)F)C(F)(F)F)n1 | -24%
COc1ccc(Cl)cc1C(=O)NNC(=S)NC(=O)/C=C/c1ccco1 | -4%
O=C1c2ccccc2C(=O)N1Cc1cc(-c2ccccc2Cl)no1 | -7%
CCOC(=O)C(=CNc1cc(C)ccc1[N+](=O)[O-])C(=O)OCC | -17%
CCOc1ccc(-c2cccc(NC(=O)c3ccc(Br)o3)c2)nn1 | -26%
O=C(CCc1ccccc1)NC(=S)Nc1cc(C(F)(F)F)ccc1N1CCOCC1 | -14%
CCCNC(=O)CN1C(=O)NC(Cc2c[nH]c3ccccc23)C1=O (stereo unspecified) | -22%
C=CCNC(=O)c1ccccc1NC(=O)COc1ccc(OC)cc1 | -2%
CCCCNC(=O)c1onc(CSc2nc3ccccc3[nH]2)c1C(=O)NCCCC | -12%
Cc1ccc(N=Cc2cc(Cl)cc(Cl)c2O)nc1 | 3% (active)
CC1=NN(C(=O)c2ccc(Cl)cc2)C(O)(c2ccccc2)C1 (stereo unspecified) | -11%
O=c1c2ccc(Cl)cc2nc(-c2ccc([N+](=O)[O-])cc2)n1O | 16% (active)
COc1cc2c(cc1OC)C(C)N(C(=S)NC(=O)c1ccccc1)CC2 (stereo unspecified) | -18%
O=C(NC(=S)Nc1nc(-c2ccccc2)cs1)c1ccco1 | 1% (active)
CCOC(=O)CSc1nnc(NC(=O)c2ccc3c(c2)OCO3)s1 | -22%

— PubChem BioAssay AID1835 (Johns Hopkins Ion Channel Center, 2009)
